Assay results taken from PubChem BioAssay (EPA / NIEHS).
Results filed as inconclusive are left out. Activity calls are given as the source filed them. The calls were made as follows, unless noted: active = hit-call score of the fitted dose curve at least 0.9, where 1 is the maximum; inactive = score below 0.9.

How the values were obtained:
[1] = target: human RAR-related Orphan Receptor beta (RORb), RORB (gene 6096) (UniProt Q92753); test: ATG_RORb_TRANS: Attagene TRANS-FACTORIAL HepG2 Assay for human RAR-related Orphan Receptor beta (RORb) (AID 2283010; active = hit-call score of the fitted dose curve at least 0.9, where 1 is the maximum)
Method in brief: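 HepG2 cells were transiently transfected with multiplexed GAL4-UAS reporter units expressing chimeric nuclear receptor–GAL4 proteins, then dosed for 24 h. Reporter mRNA was quantified by RT-PCR with fluorescent labelling and capillary electrophoresis; gain of signal was fitted relative to DMSO.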

[2] = target: Retinoic acid receptor RXR-alpha (Homo sapiens) (UniProt P19793); test: ATG_RXRa_TRANS: Attagene TRANS-FACTORIAL HepG2 Assay for human Retinoid X Receptor alpha (RXRa) (AID 2283012; active = hit-call score of the fitted dose curve at least 0.9, where 1 is the maximum)
Method in brief: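 HepG2 cells transiently transfected with multiplexed GAL4-UAS reporter units and chimeric NR-GAL4 fusions, dosed 24 h. Reporter mRNA measured by RT-PCR, FAM labelling, HpaI digestion and capillary electrophoresis; gain-of-signal fitted relative to DMSO baseline.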

[3] = target: human Retinoid X Receptor beta (RXRb), RXRB (gene 6257) (UniProt P28702); test: ATG_RXRb_TRANS: Attagene TRANS-FACTORIAL HepG2 Assay for human Retinoid X Receptor beta (RXRb) (AID 2283013; active = hit-call score of the fitted dose curve at least 0.9, where 1 is the maximum)
Method in brief: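 HepG2 cells transiently transfected with multiplexed reporter units driven by GAL4-UAS and exogenous chimeric NR-Gal4 proteins; treated 24 h. Reporter mRNA measured by RT-PCR, 6-FAM labelling and capillary electrophoresis; gain-of-signal fitted versus DMSO baseline.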

[4] = read-out: E-selectin (Homo sapiens) (UniProt P16581); test: BSK_3C_Eselectin: BioMAP Diversity Plus: 3C Assay for Eselectin Biomarker Activity (AID 2283015); conditions: primary human endothelial cells (HUVEC); actives raise or lower the signal;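 also: cell surface E-selectin protein quantified by ELISA 24 h after dosing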
Method in brief: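 E-selectin ELISA readout, fitted bidirectionally relative to DMSO, taken 24 h post-dosing in HUVEC cultures of the 3C system. Overt cytotoxicity tracked with sulforhodamine B staining of parallel wells.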

[5] = read-out: Interleukin-1 alpha (IL1a), IL1A (gene 3552); test: BSK_BE3C_IL1a: BioMAP Diversity Plus: BE3C Assay for Interleukin-1 alpha (IL1a) Biomarker Activity (AID 2283016); conditions: primary human bronchial epithelial cells; actives raise or lower the signal
Method in brief: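 Human primary bronchial epithelial cells (BE3C system) were dosed with compound and IL-1a measured by ELISA 24 h later. Activity was fitted bidirectionally against DMSO baseline; cytotoxicity was tracked in parallel cultures by SRB total-protein staining.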

[6] = read-out: Monocyte Chemoattractant Protein-1 (MCP1), CCL2 (gene 6347); test: BSK_3C_MCP1: BioMAP Diversity Plus: 3C Assay for Monocyte Chemoattractant Protein-1 (MCP1) Biomarker Activity (AID 2283017); conditions: primary human endothelial cells (HUVEC); actives raise or lower the signal
Method in brief: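 MCP-1 was measured by ELISA 24 h after dosing in primary HUVEC 3C cultures and fitted in both directions relative to DMSO; cytotoxicity was checked by SRB total-protein staining in parallel wells.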

[7] = read-out: Monocyte Chemoattractant Protein-1 (MCP1), CCL2 (gene 6347); test: BSK_4H_MCP1: BioMAP Diversity Plus: 4H Assay for Monocyte Chemoattractant Protein-1 (MCP1) Biomarker Activity (AID 2283018); conditions: primary human endothelial cells (HUVEC); actives raise or lower the signal
Method in brief: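 Human umbilical vein endothelial cells (4H system) dosed with chemical; MCP-1 measured by ELISA 24 h after dosing. Bidirectional curve fitting against DMSO negative control as baseline; parallel SRB total-protein staining tracks overt cytotoxicity.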

[8] = read-out: Human Leukocyte Antigen - DR isotype (HLADR), HLA-DRA (gene 3122); test: BSK_3C_HLADR: BioMAP Diversity Plus: 3C Assay for Human Leukocyte Antigen - DR isotype (HLADR) Biomarker Activity (AID 2283019); conditions: primary human endothelial cells (HUVEC); actives raise or lower the signal
Method in brief: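 Bidirectional fitting against DMSO was applied to the HLA-DR ELISA signal from human umbilical vein endothelial cells, 24 h post-dose. Cytotoxicity came from parallel SRB total-protein staining; 3C proliferation was counted by SRB at 48 h.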

[9] = read-out: Interleukin-8 (IL8), CXCL8 (gene 3576); test: BSK_3C_IL8: BioMAP Diversity Plus: 3C Assay for Interleukin-8 (IL8) Biomarker Activity (AID 2283020); conditions: primary human endothelial cells (HUVEC); actives raise or lower the signal
Method in brief: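 Primary human umbilical vein endothelial cells (3C system) were exposed to test chemical for 24 h, then IL-8 was quantified by ELISA. Responses were fitted bidirectionally against DMSO vehicle as baseline.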

[10] = read-out: Monokine induced gamma interferon (MIG), CXCL9 (gene 4283); test: BSK_3C_MIG: BioMAP Diversity Plus: 3C Assay for Monokine induced gamma interferon (MIG) Biomarker Activity (AID 2283021); conditions: primary human endothelial cells (HUVEC); actives raise or lower the signal
Method in brief: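 Primary human umbilical vein endothelial cells in the 3C system were exposed to chemical for 24 h, after which MIG was quantified by ELISA. Activity was fitted bidirectionally against DMSO as negative control and baseline.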

[11] = target: human Vitamin D Receptor (VDR), VDR (gene 7421) (UniProt P11473); test: ATG_VDR_TRANS: Attagene TRANS-FACTORIAL HepG2 Assay for human Vitamin D Receptor (VDR) (AID 2283022; active = hit-call score of the fitted dose curve at least 0.9, where 1 is the maximum)
Method in brief: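 Transactivation by an exogenous VDR-Gal4 chimera in transiently transfected HepG2 cells was measured as reporter transcript level 24 hours after chemical treatment. RT-PCR products were analysed by capillary electrophoresis and fitted in the positive direction relative to DMSO.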

[12] = BSK_3C_SRB: Viability Assessment in the BioMAP Diversity Plus: 3C Assay (AID 2283023); conditions: primary human endothelial cells (HUVEC);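 also: fitted both ways against DMSO so a hit may be signal rise or drop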
Method in brief: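 Cytotoxicity readout in parallel HUVEC 3C cultures: after 24 h compound exposure, cells fixed with 10% TCA, stained with 0.1% SRB and read at 560 nm. Gain or loss relative to DMSO fitted.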

[13] = read-out: Matrix Metallopeptidase 1 (MMP1), MMP1 (gene 4312); test: BSK_BE3C_MMP1: BioMAP Diversity Plus: BE3C Assay for Matrix Metallopeptidase 1 (MMP1) Biomarker Activity (AID 2283024); conditions: primary human bronchial epithelial cells; actives raise or lower the signal
Method in brief: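 Primary human bronchial epithelial cells were dosed with test chemicals, and MMP1 levels were measured by ELISA 24 h later. Data were fitted bidirectionally against DMSO as the negative control and activity baseline.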

[14] = BSK_3C_Vis: BioMAP Diversity Plus: 3C Assay for Morphology Visualization (AID 2283025); conditions: primary human endothelial cells (HUVEC);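 also: fitted both ways so gain or loss versus DMSO counts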
Method in brief: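 Human umbilical vein endothelial cells in the 3C system were imaged by light microscopy 24 h after chemical dosing to record cell morphology. Activity was fitted bidirectionally against DMSO as negative control and baseline; the endpoint serves as a background control.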

[15] = read-out: Pselectin, SELP (gene 6403); test: BSK_4H_Pselectin: BioMAP Diversity Plus: 4H Assay for Pselectin Biomarker Activity (AID 2283026); conditions: primary human endothelial cells (HUVEC); actives raise or lower the signal
Method in brief: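 Primary human umbilical vein endothelial cells were exposed to test chemical for 24 h, then cell-surface P-selectin was quantified by ELISA. Activity was fitted bidirectionally against DMSO as negative control and baseline.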

[16] = BSK_4H_SRB: Viability Assessment in the BioMAP Diversity Plus: 4H Assay (AID 2283027); conditions: primary human endothelial cells (HUVEC);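 also: cells exposed to compound for 24 h before staining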;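 as to AC50: curves fitted both ways versus DMSO so AC50 may be loss or gain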
Method in brief: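 Human umbilical vein endothelial cells were dosed with chemical and, after 24 h, fixed with 10% TCA, stained with 0.1% sulforhodamine B, and read at 560 nm to give total protein as a cytotoxicity measure. Bidirectional fitting relative to DMSO control.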

[17] = BSK_BE3C_SRB: Viability Assessment in the BioMAP Diversity Plus: BE3C Assay (AID 2283028); conditions: primary human bronchial epithelial cells
Method in brief: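 Cytotoxicity read-out: SRB (0.1%) staining of TCA-fixed (10%) human lung bronchial epithelial cells, absorbance 560 nm, 24 h post-dosing. Curves fitted both directions relative to DMSO.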

[18] = read-out: Thrombomodulin, THBD (gene 7056); test: BSK_3C_Thrombomodulin: BioMAP Diversity Plus: 3C Assay for Thrombomodulin Biomarker Activity (AID 2283029); conditions: primary human endothelial cells (HUVEC); actives raise or lower the signal
Method in brief: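 Primary human umbilical vein endothelial cells (3C system) were exposed to chemical for 24 h, then thrombomodulin levels were measured by ELISA. Activity was fitted bidirectionally against the DMSO negative control as baseline.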

[19] = read-out: Urokinase-type plasminogen activator receptor (uPAR), PLAUR (gene 5329); test: BSK_4H_uPAR: BioMAP Diversity Plus: 4H Assay for Urokinase-type plasminogen activator receptor (uPAR) Biomarker Activity (AID 2283030); conditions: primary human endothelial cells (HUVEC); actives raise or lower the signal
Method in brief: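 uPAR level read by ELISA on HUVEC cultures (BioMAP 4H) 24 h post-dosing, analyzed for gain or loss relative to DMSO. Parallel SRB staining assessed overt cytotoxicity.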

[20] = read-out: Vascular endothelial growth factor receptor 2 (Homo sapiens) (UniProt P35968); test: BSK_4H_VEGFRII: BioMAP Diversity Plus: 4H Assay for Vascular endothelial growth factor receptor 2 (VEGFR2) Biomarker Activity (AID 2283031); conditions: primary human endothelial cells (HUVEC); actives raise or lower the signal;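 as to AC50: cell-surface VEGFR2 protein level quantified by ELISA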
Method in brief: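 Measured by ELISA after 24 h of compound treatment: VEGFR2 on primary human umbilical vein endothelial cells, fitted in both directions relative to DMSO. Parallel cultures received SRB staining (560 nm) for overt cytotoxicity.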

Measured: AC50

human Vitamin D Receptor (VDR), VDR (gene 7421), sequence (P11473 whole entry, looked up, the tested form may be a part): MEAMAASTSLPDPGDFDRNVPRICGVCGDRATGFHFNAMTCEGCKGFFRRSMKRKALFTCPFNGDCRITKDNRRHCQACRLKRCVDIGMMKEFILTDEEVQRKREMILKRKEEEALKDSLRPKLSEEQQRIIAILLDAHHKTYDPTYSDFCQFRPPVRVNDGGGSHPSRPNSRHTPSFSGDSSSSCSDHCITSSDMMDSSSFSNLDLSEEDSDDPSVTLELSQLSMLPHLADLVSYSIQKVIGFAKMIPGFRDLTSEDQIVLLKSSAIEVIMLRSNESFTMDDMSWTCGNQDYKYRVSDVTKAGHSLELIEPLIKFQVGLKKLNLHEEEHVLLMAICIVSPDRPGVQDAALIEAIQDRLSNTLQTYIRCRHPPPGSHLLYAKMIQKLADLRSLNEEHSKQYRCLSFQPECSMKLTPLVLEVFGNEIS
human Retinoid X Receptor beta (RXRb), RXRB (gene 6257), sequence (P28702 whole entry, looked up, the tested form may be a part): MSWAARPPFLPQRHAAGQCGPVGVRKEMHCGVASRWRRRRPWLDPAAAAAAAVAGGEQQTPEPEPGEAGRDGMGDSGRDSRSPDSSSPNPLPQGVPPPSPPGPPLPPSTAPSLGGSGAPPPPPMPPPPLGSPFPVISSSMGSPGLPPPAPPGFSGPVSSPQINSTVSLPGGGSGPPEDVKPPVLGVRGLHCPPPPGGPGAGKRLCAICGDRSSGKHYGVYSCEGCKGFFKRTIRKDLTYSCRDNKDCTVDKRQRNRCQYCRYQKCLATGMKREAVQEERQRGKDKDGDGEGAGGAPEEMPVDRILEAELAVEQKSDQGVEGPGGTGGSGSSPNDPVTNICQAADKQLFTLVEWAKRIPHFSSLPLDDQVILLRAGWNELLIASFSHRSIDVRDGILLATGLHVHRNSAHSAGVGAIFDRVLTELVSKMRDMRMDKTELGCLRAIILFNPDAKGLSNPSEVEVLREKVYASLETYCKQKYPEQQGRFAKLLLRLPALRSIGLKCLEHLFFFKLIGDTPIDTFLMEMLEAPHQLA
human RAR-related Orphan Receptor beta (RORb), RORB (gene 6096), sequence (Q92753 whole entry, looked up, the tested form may be a part): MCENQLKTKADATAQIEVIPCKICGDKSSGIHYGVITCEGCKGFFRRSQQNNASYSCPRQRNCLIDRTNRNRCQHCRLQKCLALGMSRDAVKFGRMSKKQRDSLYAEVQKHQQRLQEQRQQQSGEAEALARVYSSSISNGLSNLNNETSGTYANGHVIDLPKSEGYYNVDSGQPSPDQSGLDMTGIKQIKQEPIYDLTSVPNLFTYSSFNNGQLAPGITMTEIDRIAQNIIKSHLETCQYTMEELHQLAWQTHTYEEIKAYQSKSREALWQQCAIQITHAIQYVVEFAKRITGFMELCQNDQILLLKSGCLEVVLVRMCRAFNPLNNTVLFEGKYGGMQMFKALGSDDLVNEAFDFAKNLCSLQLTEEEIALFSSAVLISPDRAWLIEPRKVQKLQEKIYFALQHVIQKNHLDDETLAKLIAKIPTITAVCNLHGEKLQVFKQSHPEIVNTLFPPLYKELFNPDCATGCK
E-selectin (Homo sapiens), sequence (P16581 whole entry, looked up): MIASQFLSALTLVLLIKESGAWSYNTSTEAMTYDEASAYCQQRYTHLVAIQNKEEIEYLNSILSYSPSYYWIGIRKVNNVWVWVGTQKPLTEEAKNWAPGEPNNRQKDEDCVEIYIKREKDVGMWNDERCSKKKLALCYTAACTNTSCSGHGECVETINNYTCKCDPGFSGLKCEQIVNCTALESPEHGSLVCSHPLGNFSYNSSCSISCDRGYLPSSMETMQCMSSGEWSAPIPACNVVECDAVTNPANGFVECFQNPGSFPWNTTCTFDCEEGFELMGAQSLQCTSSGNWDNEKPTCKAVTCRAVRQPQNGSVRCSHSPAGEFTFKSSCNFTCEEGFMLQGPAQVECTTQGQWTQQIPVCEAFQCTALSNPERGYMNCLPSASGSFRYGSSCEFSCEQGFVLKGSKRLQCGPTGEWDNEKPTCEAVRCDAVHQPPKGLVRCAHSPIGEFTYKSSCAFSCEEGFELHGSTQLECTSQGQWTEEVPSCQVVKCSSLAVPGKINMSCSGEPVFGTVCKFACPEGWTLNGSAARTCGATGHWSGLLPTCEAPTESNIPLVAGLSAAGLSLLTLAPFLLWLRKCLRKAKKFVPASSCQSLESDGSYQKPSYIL
Retinoic acid receptor RXR-alpha (Homo sapiens), sequence (P19793 whole entry, looked up, the tested form may be a part): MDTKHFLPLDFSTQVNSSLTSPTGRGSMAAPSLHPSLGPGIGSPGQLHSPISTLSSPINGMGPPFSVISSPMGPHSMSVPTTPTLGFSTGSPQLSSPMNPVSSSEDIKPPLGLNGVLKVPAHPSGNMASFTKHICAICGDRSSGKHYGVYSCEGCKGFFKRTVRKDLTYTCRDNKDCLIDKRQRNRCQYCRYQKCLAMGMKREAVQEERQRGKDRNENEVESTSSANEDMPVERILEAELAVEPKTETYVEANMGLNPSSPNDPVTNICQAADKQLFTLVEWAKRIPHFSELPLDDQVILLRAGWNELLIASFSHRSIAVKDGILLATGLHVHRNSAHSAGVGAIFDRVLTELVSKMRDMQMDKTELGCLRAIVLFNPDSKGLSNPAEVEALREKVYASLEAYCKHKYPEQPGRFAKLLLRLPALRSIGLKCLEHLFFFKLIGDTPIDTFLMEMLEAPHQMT

CCCCCCC(=O)OCC
active: [3] 32.5 µM
inactive: all other assays above

COc1cccc2c1C(=O)c1c(O)c3c(c(O)c1C2=O)C[C@@](O)(C(=O)CO)C[C@@H]3O[C@H]1C[C@H](N)[C@H](O)[C@H](C)O1
inactive: [2] | [11]
active: [3] 0.0616 µM

Nc1ccc2c(c1)C(=O)c1ccccc1C2=O
not listed: [1] | [11]
inactive: all other assays above

Cc1ccc(Cl)cc1
not listed: [1] | [3]
inactive: all other assays above

O=C(O)Cc1ccccc1Nc1c(Cl)cccc1Cl
not listed: [2] | [3] | [17]
inactive: all other assays above

Cc1cccc([N+](=O)[O-])c1C
active: [3] 53.4 µM
not listed: [1]
inactive: all other assays above

CCc1c(C(=O)NN2CCCCC2)nn(-c2ccc(Cl)cc2Cl)c1-c1ccc(Br)cc1
inactive: [2] | [4] | [5] | [10] | [11] | [13] | [18]
active: [6] 7.54 µM | [7] 5.41 µM | [8] 10.4 µM | [9] 7.69 µM | [12] 9.03 µM | [14] 13.2 µM | [15] 2.66 µM | [16] 6.66 µM | [19] 6.58 µM | [20] 9.41 µM

CC(=O)Oc1ccccc1C(=O)O
active: [2] 127 µM | [3] 8.23 µM | [19] 0.412 µM
not listed: [1] | [11] | [17]
inactive: all other assays above

NS(=O)(=O)c1cc2c(cc1Cl)NCNS2(=O)=O
not listed: [1]
inactive: all other assays above

CCOC(=O)C(C)(C)Oc1ccc(Cl)cc1
not listed: [1] | [11] | [17]
inactive: all other assays above

COCCOCCOC
not listed: [2] | [3] | [11]
inactive: all other assays above

Cc1cc(NC(=O)C(=O)O)cc(C)c1Oc1ccc(O)c2c1CCC2
not listed: [1] | [17]
inactive: all other assays above

CC(C)(C)c1cc(O)c(C(C)(C)C)cc1O
active: [2] 60.2 µM | [3] 59.4 µM | [7] 2.88 µM | [8] 9 µM | [11] 61.2 µM | [14] 9.8 µM | [15] 5.24 µM | [16] 3.45 µM | [19] 4.17 µM | [20] 1.02 µM
inactive: [4] | [5] | [6] | [9] | [10] | [12] | [13] | [17] | [18]

CC(CO)OC(C)CO (stereo unspecified) (tested in a mixture with another compound)
active: [3] 13.8 µM
not listed: [1] | [17]
inactive: all other assays above

CCCCCCCCCCCC(=O)OC
active: [3] 57.9 µM
not listed: [1]
inactive: all other assays above
